Among all 370,000 compounds or so, about 1,600 (0.43%) were called active. This excerpt belongs to a sample that is enriched for actives. Unmarked numbers belong to inactive results. Cut-off read from the data, not from the text of the source: active = inhibition above about 24%; inactive = the rest.
The compounds below were run against Major prion protein (Homo sapiens) (UniProt P04156) (assay: inhibitors of human cell surface prion protein PrPC, primary screen, cell-based, TR-FRET (AID 720596; note: 0% = median of the test wells and 100% = reference compound wells)). Conditions: TR-FRET read-out, at 13.8 µM, hits give high values.

Structure (SMILES) | inhibition
CCOC(=O)c1c(-c2ccccc2)oc2cc(Br)c(O)cc12 | 58.6% (active)
C=CCn1c(O)c(/C=N/N2CCOCC2)c(=O)[nH]c1=S | -4.21%
Cc1ccc(CN2CCCOCCS2(=O)=O)cc1 | 2.42%
Cn1c(=S)sc2ccc3ccccc3c21 | 51.9% (active)
O=C(Nc1ccc(N2CCN(C(=O)c3ccccc3)CC2)c(Cl)c1)c1ncn[nH]1 | 11.2%
OCCCNc1nccc(-c2cc(Nc3cccc(Cl)c3)ncn2)n1 | 29.2% (active)
CCOc1ccccc1OCCCNCc1ccccc1 | -4%
CC(C)(C)NC(=O)COc1ccc(CNc2ccc3[nH]c(=O)[nH]c3c2)cc1 | -1.03%
O=C(Nc1ccc([N+](=O)[O-])cc1)C1CC12CCC2 (stereo not given) | 3.59%
O=C(COC(=O)CNC(=O)C1CCCCC1)Nc1cccc(F)c1 | -5.42%
COc1ccc(NC(=O)CN(C)C(=O)c2cc(C3CC3)nn2-c2ccccc2)cc1 | 10.2%
O=C(OCCN1C(=O)c2ccccc2C1=O)Oc1ccccc1 | -3.25%
Cc1nnc(NC(=O)CCC(=O)N2CCC(C)CC2)s1 | -8.95%
CN(C(=O)CSc1nc(C2CC2)nc2ccccc12)c1nc(-c2ccccc2)cs1 | -2.06%
CSc1ncc(C(=O)Nc2ccc(C)cc2C)c(C)n1 | -0.45%
Cc1ccc(CSc2ccc(S(=O)(=O)N3CCCCC3)cn2)cc1 | 33.8% (active)
COc1ccc(-c2c(C)cc3oc(=O)cc(-c4ccccc4)c3c2C)cc1C=O | 4.67%
CCCN(CCC)S(=O)(=O)c1ccc(C(=O)N2CC3CCC(CC3)C2)cc1 | 0.5%
COc1cc2c(cc1OC)C(=O)NCC(C)(C)O2 | 6.88%
O=C(CNC(=O)c1ccccc1)OC(C(=O)Nc1cc([N+](=O)[O-])ccc1F)c1ccccc1 (stereo not given) | 9.58%

Structure (SMILES) | inhibition
CC(=O)N1c2ccc(S(=O)(=O)N3CCC(C(=O)NCc4ccc(F)cc4)CC3)cc2CC1C (stereo not given) | -0.57%
Cc1ccc(C)c(NC(=O)C2CC(=O)N(C(C)C)C2)c1 (stereo not given) | 1.81%
Cc1cccc(NC(=O)c2nc(S(=O)(=O)Cc3ccccc3)ncc2Cl)c1 | 70.4% (active)
COc1cc(OC)c(C(=O)OC(C)C(=O)Nc2cc(C(F)(F)F)ccc2Cl)cc1OC (stereo not given) | -3.19%
Cc1ccc(Oc2cnn(-c3ccccc3)c(=O)c2Br)cc1 | 32.8% (active)
Cc1ccc(CNC(=O)Nc2nnc([C@H]3C[C@H](O)[C@@H](CO)O3)s2)cc1 | 25.8% (active)
CCCCC(=O)NC(c1ccc(OC)c(OC)c1)c1ccc2cccnc2c1O (stereo not given) | 28.6% (active)
Cc1[nH]n(-c2ccccc2)c(=O)c1/C=N/NC(=O)c1ccoc1C | 43.4% (active)
O=S(=O)(c1ccc(SCc2ccccc2)nc1)N1CCCCCC1 | -0.79%
O=C1CCCC2=C1C(c1cccs1)CC(=O)N2c1ccc(F)cc1 (stereo not given) | 0.75%
CC(C)Cn1c(N2CCN(C(=O)/C=C/c3ccccc3)CC2)nc2ccccc21 | -10.9%
CCOC(=O)N1CCN(C(=O)c2ccccc2N(Cc2ccccc2)S(=O)(=O)c2ccc(OC)cc2)CC1 | 9.59%
COc1ncnc2c1ncn2CCCNCCN1CCOCC1 | -1.3%
COc1ccc(S(=O)(=O)N2CCOCC2)cc1NC(=O)CSc1cc(C)ccc1C | -4.51%
Cc1nnc(NC(=O)CSc2nc(C3CCCCC3)nc3ccccc23)s1 | 2.15%
CCOc1ccc(C2/C(=C(/O)c3ccc4c(c3)CC(C)O4)C(=O)C(=O)N2CCCn2ccnc2)cc1 (stereo not given) | 1.98%
CCN(CC)c1ccc(S(=O)(=O)N2CCOCC2)cc1NC(=O)CSc1cccc[n+]1[O-] | -5.4%
CCCCCCCCCCCCn1ccc(=N)cc1 | 34.3% (active)
Cc1ccc(C)c(NC(=O)CCS(=O)(=O)c2ccccc2)c1 | 4.81%
COc1ccc(NC(=O)CN(C)C(=O)CNC(=O)C2CCCCC2)cc1 | 7.94%

Structure (SMILES) | inhibition
CC1(C(=O)NS(=O)(=O)Cc2cccc(Cl)c2)CCN1C(=O)Cc1ccc(Cl)cc1Cl (stereo not given) | 1.42%
COCn1c(C(O)c2ccccc2)cc2ccccc21 (stereo not given) | 6.96%
Oc1c(Cl)cc(Cl)c(Cl)c1Cc1c(O)c(Cl)cc(Cl)c1Cl | 28.9% (active)
O=C(CSc1nc2c(c(=O)[nH]1)CCCC2)N1CCCCC1 | 3.4%
CC(=O)Nc1ccc(S(=O)(=O)N2CCC(NC(=O)c3ccccc3)CC2)cc1 | -5.81%
CCC(C)NC(=O)N[C@@H](CCSC)C(=O)O (stereo not given in full) | -4.34%
Cn1cc(CN2CCCCC2c2ccccn2)c(-c2ccc3c(c2)OCCO3)n1 (stereo not given) | -3.25%
Cc1ccccc1N1CCN(C(=O)c2cccnc2)CC1 | -4.83%
COC(=O)c1ccc2nc(-c3cccc(Br)c3)c(Cc3ccc(OC)cc3C)n2c1 | -3.29%
COc1cc(C)c(C(C)C)cc1S(=O)(=O)n1ccnc1 | -1.35%
Cc1cc(=O)n2[nH]c(-c3sccc3-n3c(C)ccc3C)cc2n1 | 13.4%
Cc1ccc(N2C(=O)N3[C@@H]4c5ccccc5OC[C@@H]4[C@@H](c4ccccc4)[C@@]3(C)C2=O)cc1 | -0.71%
O=C(CCS(=O)(=O)c1ccccc1)Nc1ccc(Cl)c(Cl)c1 | 4.48%
Cc1cc(C(C)(C)C)cc(S(=O)(=O)Nc2ccc(C(=O)O)cc2)c1C | 0.8%
O=C(Nc1ccccc1)N1CCN(Cc2nc3ccccc3c(=O)[nH]2)CC1 | -8.21%
CC(=O)N1CCCc2cc(S(=O)(=O)N3CCCC(C(=O)NCc4ccc(Cl)cc4)C3)ccc21 (stereo not given) | 29.3% (active)
O=C(Nc1cccn(Cc2ccccc2Cl)c1=O)NC1CCCCC1 | 24.9% (active)
CCCCC(CC)CNCc1cccn1CCN1CCOCC1 (stereo not given) | -0.03%
CCc1c(N=O)c(-c2ccccc2)n(O)[n+]1[O-] | -1.69%
COc1cc(C(=O)N2Cc3ccc(Br)cc3-n3nncc3C2)cc(OC)c1OC | -0.36%

Reference: PubChem BioAssay AID720596 (The Scripps Research Institute Molecular Screening Center, 2013)
